From PubChem BioAssay (NCATS) come the findings set out here.

Records with an inconclusive call do not appear. Calls of active or inactive are those of the source. Calls follow the shape of the dose curve; as a rule, active = well fitted inhibition curve with a large enough effect; inconclusive = small, poorly fitted or top-dose-only effect; inactive = no such curve, though single readings can be large or run the other way.
Potency is read from the fitted curve at half-maximal effect.

A short description of the assay: qHTS Screen of the MIPE 4.0 Collection Against Ewings Sarcoma (EW8) (AID 1259255). Also: nearly all actives have a fitted effect of over 35% in size.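 As to viability: 100% = DMSO-treated cells and 0% = medium-only wells without cells.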 The conditions noted are these: EW8 Ewing sarcoma viability, CellTiter-Glo, 48 h; series mostly up to 45.8 µM; viability: at the top concentration. The source says: There is a large unmet medical need for treatments for Ewing sarcoma, a pediatric sarcoma. We sought to identify compounds that inhibited Ewing sarcoma cells in vitro with the goal to then test promising drugs in two drug combinations in vitro to look for synergistic drug combinations. Promising combinations would then proceed to additional validation, including in vivo testing.
Using the NCATS developed oncology compound library called the Mechanism of Interrogation Plate (MIPE), four Ewing sarcoma cell lines were evaluated (TC32, TC71, RDES, EW8). Compounds, in a 12-point titration series, were incubated with cells for 48 hours and the read out was cell viability (CellTiter-Glo from Promega). These initial experiments were used to select appropriate concentrations of each single agent for subsequent two-drug matrix combinations such that the concentrations in the matrices would span both activity and non-activity.
Cells, in the log phase of growth, were seeded in 5 uL of RPMI plus 5% FBS, […] L-glutamine, 100 U/ml penicillin and 100 ug/ml streptomycin into 1536-well solid-bottom white tissue culture treated Greiner Bio One Plates (789173-F) using a MultiDrop Combi (Thermofisher Scientific) dispenser and a small sterile cassette. One column was media alone to be used as a :"no cells" control. The plates were then covered with sterilized stainless steel gasketed lids from Kalypsys. After allowing cells to attach for 4 hours, 23 nL of test compound or control (negative control DMSO and positive control 9.2 uM Bortezomib-final) were added from a 1536-well polypropylene compound source plate to each well using a 1536 head pin tool from Kalypsys. Cells were then incubated for 48 hours at 37C, 95% relative humidity and 5% CO2. After 48 hours, plates were removed from the incubator and 3 uL of CellTiter-Glo (Promega) was added using an Aurora Flying Reagent Dispenser Bioraptor. Plates were incubated at room temperature for 10 minutes prior to reading the luminescence on the Viewlux (PerkinElmer). The relative luciferase units are used to calculate the percent activity using the activity of DMSO in the cells and no cells columns for normalization of no inhibition and full inhibition respectively.
Usually viability stands for a read-out of living cells in per cent, often relative to untreated cells. For the molecule `CSCC[C@@H](NC(=O)[C@@H](Cc1ccccc1)NC(=O)CNC(=O)CNC(=O)[C@@H](N)Cc1ccc(O)cc1)C(=O)O`, the “viability” value is 112% (inactive).
With `CC(=Cc1csc(C)n1)[C@@H]1C[C@H]2O[C@@H]2CCC[C@H](C)[C@@H](O)[C@@H](C)C(=O)C(C)(C)[C@@H](O)CC(=O)O1`, the “viability” value is 10.4% (inactive).
Regarding `COc1ccc2c(c[n+](C)c3c4cc5c(cc4ccc23)OCO5)c1OC`, the Potency is 7.43 µM (active).
Turning to `C[C@]12CC[C@H](O)CC1=CC[C@H]1[C@H]3CCC(=O)[C@@]3(C)CC[C@@H]12`, the Potency is 16.6 µM (active).
As for `c1ccc2c(CN3CCNCC3)cccc2c1`, the “viability” value was 103% (inactive).
As for `CO[C@H]1CCC(O[C@H]2C[C@H]([C@]3(C)CC[C@]4(C[C@H](O)[C@@H](C)[C@@H]([C@@H](C)C=C(C)C(=O)[C@H](C)C[C@H](C)C(=O)O)O4)O3)O[C@]3(O[C@@H]([C@H]4O[C@@](O)(CO)[C@H](C)C[C@H]4C)C[C@H]3C)[C@H]2C)O[C@H]1C` (stereo not given in full), the Potency was 0.372 µM (active).
On to `O=c1cccc2n1CC1CNC[C@H]2C1`, for which the “viability” value was 120% (inactive).
Turning to `COc1cccc2c1[C@]13CCN(CC4CC4)[C@H](C2)[C@]1(OC)CCC(=O)C3`, the “viability” value is 120% (inactive).
`CCN1CCN(C(=O)Cc2ccc(Nc3ncc(F)c(Nc4ccc(C(=O)Nc5ccccc5Cl)cc4)n3)cc2)CC1`: the Potency is 2.96 µM (active).
Consider `CC1=NN=C(c2ccc(N)cc2)c2cc3c(cc2C1)OCO3`, for which the “viability” value is 98.6% (inactive).
With `CCOC(=O)c1cncn1[C@H](C)c1ccccc1`, the “viability” value was 130% (inactive).
For `C[C@@H]1O[C@@H](O[C@@H]2C=C3CC[C@@H]4[C@@H](CC[C@]5(C)[C@H](c6ccc(=O)oc6)CC[C@@]45O)[C@@]3(C)CC2)[C@H](O)[C@H](O)[C@H]1O`, the Potency was 0.0166 µM (active).
As for `CCN(CC)C(=O)c1ccc(C2=CC3(CCNCC3)Oc3cccc(O)c32)cc1`, the “viability” value was 98.6% (inactive).
On to `CN1CCN(c2ccc([N+](=O)[O-])c3no[n+]([O-])c23)CC1`, for which the Potency is 23.5 µM (active).
`COC1=CC(C)=C[C@@H](C)[C@@H](O)[C@@H](C)CC(C)=CC=C[C@H](OC)[C@H]([C@@H](C)[C@@H](O)[C@H](C)[C@@]2(O)C[C@@H](O)[C@H](C)[C@@H](C(C)C)O2)OC1=O`: the Potency was 0.0053 µM (active).
Take `Cc1c(C(=O)c2cccc3ccccc23)c2cccc3c2n1[C@H](CN1CCOCC1)CO3`: the Potency was 26.4 µM (active).
In the case of `C[C@@H]1CC[C@@]2(OC1)O[C@H]1C[C@H]3[C@@H]4CC=C5C[C@@H](O[C@@H]6O[C@H](CO)[C@@H](O[C@@H]7O[C@@H](C)[C@H](O)[C@@H](O)[C@@H]7O)[C@H](O)[C@@H]6O[C@@H]6O[C@@H](C)[C@H](O)[C@@H](O)[C@@H]6O)CC[C@]5(C)[C@@H]4CC[C@]3(C)[C@@H]1[C@H]2C`, the Potency is 3.72 µM (active).
As to `CC[C@H]1C=CC=CC[C@@H](C)[C@H](O)[C@@](C)(O)C(=O)[C@@H](C)[C@H](O)[C@@H](C)C(=O)[C@@H](C)[C@H](O)[C@@H](C)C=CC(=O)O[C@@H]2[C@@H](C)[C@H](CC1)O[C@]1(CC[C@H](C)[C@H](C[C@@H](C)O)O1)[C@H]2C`, the Potency was 4.69 µM (active).
In the case of `CC(C)[C@H]1C(=O)N[C@H](CO)Cc2c[nH]c3cccc(c23)N1C`, the “viability” value is 114% (inactive).
Turning to `O=c1[nH]c2ccccc2n1C1CCN(Cc2ccc(-c3[nH]c4cc5ncnc5cc4nc3-c3ccccc3)cc2)CC1`, the Potency was 18.7 µM (active).
Turning to `O=C(O)CNC(=O)c1c(O)c2ccccc2n(Cc2ccccc2)c1=O`, the Potency is 16.6 µM (active).
As for `Cc1c(C(=O)Nc2cccc(C(F)(F)F)c2)cc(-c2ccccc2)n1CCCN1CCOCC1`, the Potency is 16.6 µM (active).
Consider `C[C@H]1CCCC=CC2C[C@H](O)C[C@@H]2[C@H](O)C=CC(=O)O1` (stereo not given in full), for which the “viability” value was 1.93% (inactive).
With `O=C(Nc1ccncc1)C(=O)c1cn(Cc2ccc(Cl)cc2)c2ccccc12`, the Potency is 0.0935 µM (active).
Turning to `Cc1ccccc1-n1c(Cn2cnc3c(N)ncnc32)nc2cccc(C)c2c1=O`, the Potency is 5.26 µM (active).
Turning to `NC1=NC(=O)N2CC12` (stereo not given), the “viability” value was 83.8% (inactive).
On the same count and under the same terms, the same measure for `C1=C2CCCN[C@H]2[C@@H]2C[C@H]1[C@@H]1CCCCN1C2`: 124% (inactive); for `C[C@H]([C@H](O)CCC(C)(C)O)[C@H]1CC[C@@]2(O)C3=CC(=O)[C@@H]4C[C@@H](O)[C@@H](O)C[C@]4(C)[C@@H]3CC[C@]12C`: 122% (inactive).
With `O=c1[nH]c2ccc(Cl)cc2c(N[C@@H]2CN3CCC2CC3)c1-c1nc2ccccc2[nH]1`, the Potency is 0.0743 µM (active).
Take `COc1cc2cc(c1Cl)N(C)C(=O)C[C@H](OC(=O)C(C)C)[C@]1(C)O[C@H]1[C@H](C)[C@@H]1C[C@@](O)(NC(=O)O1)[C@H](OC)C=CC=C(C)C2`: the “viability” value is 4.2% (inactive).
`C[C@@H]1[C@H](O)[C@@H](C)C=CC=CCCC=CC=CC=CC=C[C@H](O[C@H]2O[C@@H](C)[C@H](O)[C@@H](N)[C@@H]2O)CC2O[C@](O)(C[C@@H](O)[C@H](O)CC[C@@H](O)C[C@@H](O)C[C@@H](O)CC(=O)O[C@H]1C)C[C@H](O)[C@H]2C(=O)O`: the “viability” value is 116% (inactive).
As for `C[C@@]12OC(=O)[C@]1([C@@H](O)[C@@H]1C=CCCC1)NC(=O)[C@H]2CCCl`, the Potency was 0.0264 µM (active).
Regarding `CC=C(C)C(=O)O[C@H]1C(C)=C2[C@@H]3OC(=O)[C@@](C)(O)[C@@]3(O)[C@@H](OC(=O)CCC)C[C@](C)(OC(C)=O)[C@@H]2[C@@H]1OC(=O)CCCCCCC`, the Potency is 0.0935 µM (active).
As for `COc1ccc(N(C(=O)Oc2c(C)cccc2C)c2ccnc(Nc3ccc(N4CCN(C)CC4)cc3)n2)c(OC)c1`, the Potency was 2.64 µM (active).
For the molecule `CC[C@@]1(O)C(=O)OCc2c1cc1n(c2=O)Cc2cc3ccccc3nc2-1`, the Potency is 0.0118 µM (active).
Turning to `CC(C)(O)C=CC(=O)[C@](C)(O)[C@H]1[C@H](O)C[C@]2(C)[C@@H]3CC=C4[C@@H](C=C(O)C(=O)C4(C)C)[C@]3(C)C(=O)C[C@@]12C`, the Potency was 0.118 µM (active).
On to `COc1cc([C@@H]2c3cc4c(cc3[C@@H](O)C3COC(=O)C32)OCO4)cc(OC)c1O` (stereo not given in full), for which the Potency is 0.0264 µM (active).
As to `CC(C)N[C@@H]1CCn2c(=O)[nH]c3cccc(c32)[C@@H]1O`, the Potency is 7.43 µM (active).
Turning to `CC(C)N(CCNC(=O)CN1CCCC1=O)C(C)C`, the “viability” value is 109% (inactive).
With `CCNC(=O)C[C@@H]1N=C(c2ccc(Cl)cc2)c2cc(OC)ccc2-n2c(C)nnc21`, the Potency was 7.43 µM (active).
